In this test the target is Glucose transporter (Leishmania mexicana) (UniProt O61059). Nature of the test: ST_JUDE_LEISH: Cytotoxicity at 2uM final concentration against transgenic Leishmania Mexicana promastigotes LmGT2 that are glucose transport deficient and complemented with the L. Mexicana glucose transporter 2. Activity is measured by DNA content using SYBR green in vitro. Type of test: functional.
The term inhibition denotes the drop in the measured response relative to a control, in per cent. Regarding `CNC(=O)c1cnc(Nc2ccc3[nH]c(=O)[nH]c3c2)nc1Nc1cccc(OC(C)C)c1`, the inhibition was -0.26%.

In the case of `Oc1ccc(CCNc2nc(NCCCOc3cc(CN4CCCCC4)ccc3F)nc(N3CCNCC3)n2)cc1`, the inhibition stood at 5.14%.

For `O=C(O)C[C@H](NC(=O)c1cc(-c2ccc3c(c2)OCO3)no1)C(=O)O.O=C(O)C[C@H](NC(=O)c1conc1-c1ccc2c(c1)OCO2)C(=O)O`, the inhibition was -2.23%.

Take `Clc1ccc(C2CCN(CCCOc3ccc4c(c3)CCNCC4)CC2)cc1`: the inhibition was 75.7%.

As to `COC1CCC(C(=O)Nc2ccc(-c3cccc(-c4nc5cccc(C)c5[nH]4)c3)cc2)CC1` (configuration not stated), the inhibition worked out at 3.5%.

`CN1CCN(CCCN(Cc2csc(-c3ccc(CNCc4ccccc4)cc3)n2)S(=O)(=O)c2ccccc2)CC1`: the inhibition came out at 4.53%.

Turning to `C=C[C@]1(C)C[C@@H](OC(=O)CNC[C@@H](O)CN2C[C@H](c3ccnc4ccc(OC)nc34)OC2=O)[C@@]2(C)[C@@H]3C(=O)CC[C@@]3(CC[C@@H]2C)[C@@H](C)[C@@H]1O`, the inhibition is 1.03%.

For `Cc1cc(N2CCOCC2)nc(Nc2ccc(NC(=O)Nc3ccc(F)cc3)cc2)n1`, the inhibition was 1.66%.

Consider `O=C(NCCN1CCCCC1)c1cc2cc(-c3ccccc3)ccc2n1S(=O)(=O)c1ccccc1`, for which the inhibition was 55.4%.

For `O=C1CN(C(=O)CCC2CCCC2)C(c2ccc(F)cc2)c2cc(F)ccc2N1` (configuration not stated), the inhibition came out at 0.37%.

As to `Cn1cncc1CCN(Cc1ccc(-c2ccc(C(F)(F)F)cc2)cc1)C(=O)Cn1c(CCc2cccc(F)c2F)cc(=O)c2cccnc21`, the inhibition was -0.14%.

`CC(C)CCN1CCC(Oc2cccc(NC(=O)c3ccc(C(F)(F)F)cc3)c2)CC1`: the inhibition is 1.09%.

Values taken from ChEMBL document CHEMBL3433997, “St. Jude Leishmania screening dataset” (2016).
